A selection: hits, their analogues and other compounds. The true share with any hit is near 2.2%.
IDH1 R132H inh: blocks human mutant IDH1 R132H enzyme; Potency, µM (highest dose often 76.6 µM), usual class: inhibitors; IDH1-R132H enzyme, NADPH consumption, diaphorase/resazurin fluorescence; O75874; hit rate 0.093% among 390,000; note: nearly all actives have a fitted effect of over 65% in size
Target sequence (O75874 whole entry R132H, stated change not applied): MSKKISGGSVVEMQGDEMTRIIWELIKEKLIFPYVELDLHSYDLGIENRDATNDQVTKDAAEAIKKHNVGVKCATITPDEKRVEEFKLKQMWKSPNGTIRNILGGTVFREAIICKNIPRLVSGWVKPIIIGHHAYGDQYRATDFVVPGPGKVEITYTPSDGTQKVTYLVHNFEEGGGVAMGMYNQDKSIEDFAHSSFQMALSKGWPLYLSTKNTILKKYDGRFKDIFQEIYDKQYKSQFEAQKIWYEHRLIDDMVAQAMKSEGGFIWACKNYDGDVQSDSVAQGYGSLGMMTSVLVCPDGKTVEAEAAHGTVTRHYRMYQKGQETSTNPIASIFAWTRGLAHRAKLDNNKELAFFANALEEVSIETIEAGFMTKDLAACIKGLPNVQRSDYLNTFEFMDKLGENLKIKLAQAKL
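IDH1-R132H (0.5 ug/mL dispensed) in pH 7.5 Tris buffer was preincubated 30 min with compound, then given a substrate mix of 0.016 mM NADPH and 2 mM alpha-KG for 80 min at room temperature; remaining NADPH was read by diaphorase/resazurin fluorescence.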
Giardia kill: Giardia lamblia killing | activity change, % at 7.66 µM, hits read low | hit rate 0.15% among 340,000 | AID 540267 | Giardia lamblia trophozoite viability; in the data active = activity change below about -80%; inconclusive = between about -30% and that limit;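 note: parasites exposed to compound for two days anaerobically before the ATP read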
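Luminescence from cellular ATP indicates surviving trophozoites (100 cells/well) following 48 hrs anaerobic compound treatment at 37 deg C; signal develops 15-30 min at room temperature.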
TrxR1 substrate: substrates of rat thioredoxin reductase 1; purified TrxR1 substrate turnover, NADPH consumption readout; Potency, µM (doses to about 114 µM); hit rate 0.01% among 390,000; AID 588456; note: nearly all actives have a fitted effect of over 50% in size
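Rat TrxR1, dispensed at 90 nM, was prereduced with 400 uM NADPH (final) for 5 min at ~22 deg C, then incubated with compound 15 min before 400 uM selenite. A first-read NADPH fluorescence drop versus no-compound background flagged substrates.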
rTrxR1 inhibitor: blocks rat thioredoxin reductase 1; Potency, µM (highest dose often 114 µM), most hits filed as inhibitors; O89049; hit rate 1% among 390,000; recombinant rTrxR1, NADPH fluorescence consumption, selenite substrate; note: nearly all actives have a fitted effect of over 65% in size
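Rat TrxR1 (90 nM in the dispensed reagent) was pre-reduced with 400 uM NADPH for 5 min at room temperature, then incubated with compound for 15 min. After 400 uM selenite was added, NADPH fluorescence (Ex 340/Em 450 nm) was followed for 8 min.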
BRCA1 expr act: increases BRCA1 expression; Potency, µM (doses to about 46.1 µM), most hits filed as activators; MCF7-BRCA1-FFLuc reporter, luminescence, 48 h; response scale: scaled: vehicle 0%, 10 µM genistein 100%; hit rate 1.1% among 380,000; AID 624202; note: nearly all actives have a fitted effect of over 80% in size
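MCF7 cells carrying a BRCA1-firefly luciferase reporter (2000 cells/well, phenol-red free MEM) were attached for 2 h at 37 °C, then given compounds for 48 h. Luminescence was read 15 min after luciferase reagent; activity normalized to genistein (10 microM) and DMSO.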
IL2 activator: activates IL-2 in a cell-based reporter assay. IL-2 activation reporter assay, cell-based qHTS; stimulated with anti-CD3/CD4/CD28 beads; in transgenic mouse T cells. activation, % (series mostly up to about 46 µM). hit rate 0.065% among 360,000. AID 652025; in the data active = activation above about 50%; inconclusive = mostly about 30% to 49%
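Unstimulated transgenic mouse T cells, 750 per well, received compound and, after 60 minutes, anti-CD3/anti-CD4 bead plus anti-CD28 stimulation. EGFP and DsRed were quantified after 18 hours.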
Numbers stand for hits; n = inactive; u = inconclusive; x = no result given; [ ] = remark or other dose. Unless noted, calls come from the whole dose curve; as a rule, active = well fitted curve in the direction sought with a large enough effect; inconclusive = small, poorly fitted or top-dose-only effect, or another doubt; inactive = no such curve, though single readings can be large; an effect the other way counts as inactive or inconclusive.

SMILES	IDH1 R132H inh	Giardia kill	TrxR1 substrate	rTrxR1 inhibitor	BRCA1 expr act	IL2 activator
O=C1/C(=C/C=C/c2ccco2)SC(=S)N1c1ccc(O)cc1	n	n	n	35.5µM	n	n
O=C(CSc1ccccc1)Nc1ccc(N2CCOCC2)c(F)c1	n	n	n	n	7.9µM	n
Cc1c(S(=O)(=O)c2ccccn2)c(N)n(Cc2cccc(Cl)c2)c1C	n	n	n	20µM	n	n
O=C(CCS(=O)(=O)c1ccccc1)N(CCCN1CCOCC1)c1nc2ccc(F)cc2s1	n	n	n	7.08µM	n	n
Cc1ccc2onc(CC(=O)N3CCN(c4cc(Cl)ccc4C)CC3)c2c1	n	x	n	n	x	x
O=C(Nc1ccc(N2CCOCC2)c(Cl)c1)c1ccc([N+](=O)[O-])o1	n	-89	n	n	n	n
COc1ccc(OCc2cc(C(=O)N(C)Cc3cnccn3)no2)c(Cl)c1	n	n	n	n	8.9µM	n
Fc1ccc(C2=CC(c3ccc(Br)o3)n3ncnc3N2)cc1 (configuration not stated)	n	n	n	7.9µM	n	n
CCOC(=O)C1CCN(C(=O)Cn2nc(CC)n3c(cc4sccc43)c2=O)CC1	n	x	n	n	x	x
CCOc1ccc(NC(=O)c2cnn3c2NC(c2cccc(OC)c2)=CC3c2ccccc2)cc1 (configuration not stated)	n	x	n[11.4 µM]	n	x	x
COc1ccc(OC)c(NC(=O)c2oc3c(c2C)-c2nn(Cc4ccc(Cl)cc4)cc2CC3)c1	n	x	n	n	x	x
O=C(CSc1ccccc1F)Nc1ccc(N2CCOCC2)cc1	n	n	n	n	5.6µM	n
Cc1ncoc1C(=O)Nc1nccs1	n	n	n	n	n	n
CC(=O)c1cccc(NC(=O)c2cnn3ccccc23)c1	n	n	n	n	3.5µM	n
CCN(C(=O)c1cn(CC)c(=O)c2cc(OC)c(OC)cc12)c1ccc(C)c(C)c1	n	x	n	n	n	x
COc1ccc(/C=C2\C(=O)N(c3c(Cl)cc(Cl)cc3Cl)N=C2NC(=O)c2cccc([N+](=O)[O-])c2)cc1	n	n	n	4.5µM	n	n
CCc1ccc(CNc2ccc3c(c2)ncn3CC)cc1	n	n	n	n	6.31µM	n
CCOC(=O)c1ccc(N=NN(C)C)cc1	n	n	n[11.4 µM]	n[11.4 µM]	13µM	n
O=C(Nc1nc2ccccc2s1)NC1CCCCC1	n	n	n	n	u	n
COc1cccc(CN=c2c([N+](=O)[O-])nn(-c3ccccc3C)n2O)c1	n	-108.7	n	n	n	n
O=[N+]([O-])c1ccc(-c2ccn[nH]2)o1	n	-85	n	3.5µM	n	n
O=C(NCC(=O)N1CCN(Cc2ccccc2)CC1)c1cccs1	n	n	n	n	10µM	n
COc1ccc(C(NC(=O)/C=C/c2ccco2)c2ccc(OC)c(OC)c2)cc1OC	n	n	n	4.5µM	n	n
Cn1c(N/N=C/c2c[nH]c3ccccc23)nc2ccccc21	n	n	n	n	n	n
CCCCN(CC)CCNC(=O)C1CCN(c2nnc(C)c3c(C)n(-c4ccc(C)cc4)nc23)CC1	n	x	n	n	x	x
SMILES	IDH1 R132H inh	Giardia kill	TrxR1 substrate	rTrxR1 inhibitor	BRCA1 expr act	IL2 activator
CCOC(=O)c1c(-c2ccc(C)o2)csc1NC(=O)CSc1nncs1	n	n	n	2.2µM	n	n
C[C@H](CO)N1C[C@H](C)[C@@H](CN(C)CC2CCCCC2)Oc2c(NS(=O)(=O)c3ccccc3)cccc2C1=O	n	n	n	n	n	n
COCCNC(=O)c1ccc2c3n(nc2c1)-c1ccc(Cl)cc1CO3	n	n	n	n	u	n
COCCOC(=O)/C(=C/c1ccc(OC(=O)c2ccccc2)cc1)C(C)=O	n	n	n	u	n	n
CN1CCCN(Cc2nc(-c3ccc(Cl)cc3)no2)CC1	n	n	n	n	13µM	n
CCO/C=C1\SC(=S)N(c2ccc(Cl)cc2)C1=O	n	n	n	n	n	n
CCOc1ccc(C(=O)CC(Sc2ccc(C)cc2)C(=O)O)cc1 (configuration not stated)	n	n	n	n	n	n
Cc1ccc(Cl)c2c(N=Nc3ccccc3)c(O)[nH]c12	n	n	n	n	n	169.5
CCS(=O)(=O)N1CCc2cc(C(=O)NCCc3ccccc3)ccc21	n	x	n	n	u	x
CCCCNC(=O)CCCN1C(=O)c2ccccc2Sc2ncccc21	n	x	n	n	x	x
COC(=O)c1ccc(OCC(O)Cn2nnc3ccccc32)cc1 (configuration not stated)	n	n	n	n	11µM	n
COc1cccc(CNC(=O)C2CCN(C(=O)N3CCOc4ccc(Cl)cc43)CC2)c1OC	n	x	n[11.4 µM]	n	x	x
NC(=O)/C(=C/c1ccco1)NC(=O)c1ccc(Br)o1	n	n	n	11µM	n	n
COc1ccc(CN(CCC(c2ccc3c(c2)OCO3)c2ccccc2OC)C(C)=O)cc1 (configuration not stated)	n	x	n	n	x	x
Cc1ccccc1C(=O)Nc1nnc(S(=O)(=O)N(C)Cc2ccco2)s1	n	n	n	45µM	n	n
Cc1ccc(S(=O)(=O)c2nnn3c2nc(NCc2ccc4c(c2)OCO4)c2sccc23)cc1C	n	x	n	n	x	x
CCNC(=S)N/N=C(\C)c1ccc(N2CCOCC2)cc1	n	n	n	n	n	n
COc1ccc(CCNC(=O)C(C)n2nc(C)c3sc4ccccc4c3c2=O)cc1OC (configuration not stated)	n	x	n	n	x	x
COc1ccc(OCCC(=O)N2CCCCC2)cc1	n	n	n	n	11µM	n
Cc1ccc(/C=C/C(=O)Nc2cccc3cccnc23)o1	n	n	n	50µM	n	n
CC(CC(=O)c1cccs1)CC(=O)c1cccs1	n	n	n	n	13µM	n
O=C(O)c1cccc(N2C(=O)c3cccc4cccc(c34)C2=O)c1	n	n	n	n	n	n
Cc1ccc(-n2nc(C(=O)N3CCN(c4ccccc4)CC3)c(=O)n(C)c2=O)cc1	n	x	n	n	x	x
Cc1ccnc2ccc3ccccc3c12	x	x	n	89µM	x	x
Cc1ccc(NC(=O)CCSCCC(=O)Nc2ccc(C)c(C)c2)cc1C	n	n	n	n	n	n
Cc1ccc(/C=C/C(=O)Nc2nnc(C)s2)o1	n	n	n	28µM	n	n
O=S(=O)(NCc1ccccc1)c1ccc(S(=O)(=O)NCC2CCCO2)cc1 (configuration not stated)	n	n	n	1.4µM	n	n
O=C(N/N=C\c1ccc([N+](=O)[O-])o1)c1cncc(Br)c1	n	u	n	22µM	n	n

High-throughput results from PubChem BioAssay.
